# An excerpt weighted towards active compounds, which were near 4.6% of everything screened.
# USP7 inh = inhibitors of human USP7 deubiquitinase | purified USP7, Ub-rhodamine cleavage fluorescence | AID 1645854 | inhibition, % at 20 µM | 0.3% of 47,000 active
# USP10 inh = inhibitors of human USP10 deubiquitinase; Q14694; purified USP10, Ub-rhodamine fluorescence, 60 min; inhibition, % at 20 µM; 1.1% of 47,000 active; AID 1645856
# USP8 block = human USP8 deubiquitinase inhibition; 4.2% of 47,000 active; purified USP8, Ub-rhodamine cleavage fluorescence, 30 min; inhibition, % at 20 µM; P40818; AID 1645853
# UCHL1 inh = human UCHL1 deubiquitinase inhibition. purified UCHL1, Ub-rhodamine cleavage fluorescence. inhibition, % at 20 µM. 0.2% of 47,000 active. AID 1645859
# Target sequence (P09936 whole entry, looked up): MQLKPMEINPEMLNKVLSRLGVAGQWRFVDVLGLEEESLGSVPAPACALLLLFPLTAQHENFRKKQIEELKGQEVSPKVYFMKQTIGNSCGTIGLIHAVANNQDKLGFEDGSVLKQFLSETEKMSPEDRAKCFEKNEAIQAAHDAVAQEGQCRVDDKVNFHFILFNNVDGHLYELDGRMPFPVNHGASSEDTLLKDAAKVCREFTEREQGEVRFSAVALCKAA
# An asterisk follows results filed as active; nt = no result given. Rule as the data show it: active = inhibition above about 30%; inactive = the rest.
SMILES,USP7 inh,USP10 inh,USP8 block,UCHL1 inh
CC(=O)c1oc2nc3c(c(-c4ccc(Cl)cc4)c2c1N)CCc1ccccc1-3,-110,-5,65*,18
Cc1ccnc(Sc2ncccc2O)c1,0,1,-116,0
COc1ccc(C(=O)N2CCC3(C2)Nc2cccnc2NC3=NCc2ccccc2)cc1F (stereo not given),-10,-6,-103,-9
Cc1cccc(S(=O)(=O)N(CC(=O)N2CCCc3ccccc32)Cc2ccccc2)c1,8,6,15,3
COc1ccc(NC(=O)C2c3ccccc3C(=O)N(C3CCCC3)C2c2cccs2)cc1OC (stereo not given),7,4,20,6
Cn1cc(CC(=O)NC2CCCC2)c2cccnc21,0,-5,5,0
CN1CCCN(C(=O)c2c3c(NCc4ccccc4)ncnc3n3ccccc23)CC1,-35,-6,-19,-24
O=C(Cn1cnc2cc([N+](=O)[O-])ccc2c1=O)Nc1ccc2c(c1)OCCO2,3,-8,-201,1
O=C1Nc2ccccc2C(=O)C1C(c1ccc(Cl)cc1)C1C(=O)Nc2ccccc2C1=O (stereo not given),10,54*,34*,12
Cn1c(=O)c(C(=O)Nc2cccc(F)c2)c(O)c2ccccc21,0,0,0,0
O=C(NCc1ccc(F)cc1Cl)c1csc(C(=O)N2CCCC2)n1,-10,-1,-2,-1
CCCn1ncc2c(C(=O)O)cc(C3CC3)nc21,-1,-2,-6,-1
c1ccc2oc(CN3CC[C@H](c4nnc(-c5ccncc5)o4)C3)cc2c1,-10,-6,34*,-2
COc1cccc(C(=O)Nc2cccn3nc(C)nc23)c1,3,1,12,1
CC(C)=CCC/C(C)=C/COc1ccc(/C=C2\C(=O)N(O)[C@@H](C)C(=O)N2O)cc1,-18,38*,4,1
O=C1c2ccccc2NC2(C(=O)Nc3ccc(Br)cc32)N1c1ccccc1 (stereo not given),-7,6,33*,6
CCC(NC(=O)c1ccccc1F)c1ccc2c(c1)OCCO2 (stereo not given),3,4,7,2
N#Cc1ccc(-c2ccc(OCC(=O)Nc3ccc4c(c3)CCC4)cc2)cc1,11,20,36*,2
COc1ccc(OCC(=O)Nc2cccc(N3CCCS3(=O)=O)c2)cc1,0,0,2,-1
O=C(Cc1coc2cc3c(cc12)CCC3)NC(Cc1ccccc1)c1nc2ccccc2[nH]1 (stereo not given),-4,0,66*,2
CC(CNc1nccn(-c2ccc3c(c2)OCO3)c1=O)c1ccccc1 (stereo not given),2,1,7,4
COc1ccc(CCNC(=O)c2c(N)n(-c3cccc(Cl)c3)c3nc4ccccc4nc23)cc1,-6,4,62*,7
CCOc1ccc(C2=NCCNC3=C2C(c2ccccc2)N(c2ccccc2)C3=O)cc1 (stereo not given),8,0,30*,1
CCCN1C(=O)Cc2c(C)nc(-c3cccc(F)c3)nc21,-22,-5,75*,0
Cc1ccc2c(C)nc(Nc3ncc4c(n3)CC(c3ccco3)CC4=O)nc2c1 (stereo not given),12,10,61*,9
SMILES,USP7 inh,USP10 inh,USP8 block,UCHL1 inh
CCC(=O)Nc1cccnc1-c1ccc(C(=O)Nc2ccc(C)cc2C)cc1,-2,0,-13,-3
COc1ccc(C(=O)c2nnn(-c3ccc(OC(F)(F)F)cc3)c2C)cc1,9,10,33*,3
Cc1cc(=O)n(C)c2c(O)c3c(cc12)c(C)cc(=O)n3C,-105,25,50*,30*
O=C(Nc1ccccc1Cl)c1ccc(-c2nc(-c3ccc(Cl)c(Cl)c3)cs2)cc1,10,0,-4,-1
Cc1cccc(-c2nc(CNC(=O)Cc3ccccc3)no2)c1,-2,-5,-3,-1
COc1ccc(OC)c2c(C)cc(N3CC(C)CC(C)C3)nc12 (stereo not given),-33,15,98*,22
COc1ccc(OC)c(NC(=O)CNC(=O)c2cc3c(OC)cccc3[nH]2)c1,9,2,30*,-1
NS(=O)(=O)c1ccc(NC(=O)Cn2cnc3cc([N+](=O)[O-])ccc3c2=O)cc1,1,-2,55*,2
CC1CCCN(c2nc3c(c(=O)[nH]c(=O)n3C)n2Cc2ccccc2F)C1 (stereo not given),-6,3,6,0
COc1ccccc1-c1cc(NC(C)=O)c2ncc(-c3ccc(S(C)(=O)=O)cc3)n2c1,1,-4,69*,0
CSCCC(NC(=O)COc1ccc(Cl)cc1)c1nc2ccccc2[nH]1 (stereo not given),-22,-10,-11,-5
COc1ccc(Cl)c(NC(=O)C2CC(=O)Nc3cc(-c4ccccc4)nn32)c1 (stereo not given),9,13,32*,4
O=C(COc1ccccc1)NCc1csc(-c2ccccc2)n1,0,3,3,1
Cc1ccc(NC(=O)C2CCN(c3cncnc3N3CCCC3)CC2)cc1,-94,4,3,-1
CCCCN1CCS(=O)(=O)c2c(Cl)c(F)nc(Oc3ccc(OC)cc3)c21,7,9,50*,7
Cc1ccc(Cn2cc(S(=O)(=O)N3CCCCC3)ccc2=O)cc1,-9,3,14,0
CCCCCCCCCCCC1=C(O)C(=O)C=C(O)C1=O,50*,80*,60*,8
Cc1ccccc1NC(=O)Cc1nc(-c2cccc3ccccc23)cs1,-3,0,73*,-2
O=C(/C=C/c1cccc([N+](=O)[O-])c1)Nc1nc2n(n1)C(c1ccccc1)CC(=O)N2 (stereo not given),10,25,-50,5
COc1ccc(CCn2c(-c3ccccc3C)nc3c(c(=O)c4ccccc4n3C)c2=O)cc1OC,5,2,-58,7
CC(=O)Nc1ccc(S(=O)(=O)Nc2cncc(C(=O)NCc3ccc4c(c3)OCO4)c2)cc1,7,-2,6,3
O=C(Nc1cccc2ccccc12)C1CCCN(S(=O)(=O)Cc2ccccc2)C1 (stereo not given),6,9,32*,3
COc1cccc(S(=O)(=O)N2CCn3nc(C(C)(C)C)cc3C2)c1,0,0,22,3
O=C(NC1CC1)c1ccnn1-c1ccc2ccc(-c3cccnc3)cn12,-153,-5,-122,-167
COc1ccc(NC(=O)Cn2cc(C(=O)c3ccc(Cl)cc3)c(=O)c3cc(F)ccc32)cc1,25,53*,16,6
Cc1ccc(-c2csc3ncnc(Oc4ccc5c(c4)OCO5)c23)cc1,8,-12,8,1
c1ccc(-c2cc3c(N4CCN(C5CCCCC5)CC4)nccn3n2)cc1,2,-1,-11,0
Cc1cccc(C(=O)Nc2cccc(SC(C(=O)Nc3ccc(Cl)c(C(=O)O)c3)c3ccccc3)c2)c1 (stereo not given),11,69*,44*,7
O=C(Nc1cc(F)c2nc(N3CCOCC3)ccc2c1)c1ccc(Br)o1,-9,-8,86*,4

# Screens deposited in PubChem BioAssay by Buhrlage Lab, Dana-Farber Cancer Institute and Novartis Institutes for BioMedical Research (Cambridge, Mass).
